From PubChem BioAssay (NCATS)
Where “and” joins values, the source holds several entries; their conditions need not be identical. Equal values may be shown once. Records with an inconclusive call do not appear. Calls of active or inactive are those of the source. Unless noted, calls come from the whole dose curve; as a rule, active = well fitted curve in the direction sought with a large enough effect; inconclusive = small, poorly fitted or top-dose-only effect, or another doubt; inactive = no such curve, though single readings can be large; an effect the other way counts as inactive or inconclusive.

Columns and labels:
[1] = target: Voltage-gated inwardly rectifying potassium channel KCNH2 (Homo sapiens) (UniProt Q12809); assay: qHTS Assay for Small Molecule Inhibitors of the Human hERG Channel Activity (AID 588834); details: U2OS BacMam hERG, FluxOR thallium flux fluorescence; series mostly up to 46.1 µM;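 note: lower thallium flux fluorescence means stronger hERG block; nearly all actives have a fitted effect of over 50% in size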; note: potency is the fitted concentration of half-maximal effect
Voltage-gated inwardly rectifying potassium channel KCNH2 (Homo sapiens), sequence (Q12809 whole entry, looked up): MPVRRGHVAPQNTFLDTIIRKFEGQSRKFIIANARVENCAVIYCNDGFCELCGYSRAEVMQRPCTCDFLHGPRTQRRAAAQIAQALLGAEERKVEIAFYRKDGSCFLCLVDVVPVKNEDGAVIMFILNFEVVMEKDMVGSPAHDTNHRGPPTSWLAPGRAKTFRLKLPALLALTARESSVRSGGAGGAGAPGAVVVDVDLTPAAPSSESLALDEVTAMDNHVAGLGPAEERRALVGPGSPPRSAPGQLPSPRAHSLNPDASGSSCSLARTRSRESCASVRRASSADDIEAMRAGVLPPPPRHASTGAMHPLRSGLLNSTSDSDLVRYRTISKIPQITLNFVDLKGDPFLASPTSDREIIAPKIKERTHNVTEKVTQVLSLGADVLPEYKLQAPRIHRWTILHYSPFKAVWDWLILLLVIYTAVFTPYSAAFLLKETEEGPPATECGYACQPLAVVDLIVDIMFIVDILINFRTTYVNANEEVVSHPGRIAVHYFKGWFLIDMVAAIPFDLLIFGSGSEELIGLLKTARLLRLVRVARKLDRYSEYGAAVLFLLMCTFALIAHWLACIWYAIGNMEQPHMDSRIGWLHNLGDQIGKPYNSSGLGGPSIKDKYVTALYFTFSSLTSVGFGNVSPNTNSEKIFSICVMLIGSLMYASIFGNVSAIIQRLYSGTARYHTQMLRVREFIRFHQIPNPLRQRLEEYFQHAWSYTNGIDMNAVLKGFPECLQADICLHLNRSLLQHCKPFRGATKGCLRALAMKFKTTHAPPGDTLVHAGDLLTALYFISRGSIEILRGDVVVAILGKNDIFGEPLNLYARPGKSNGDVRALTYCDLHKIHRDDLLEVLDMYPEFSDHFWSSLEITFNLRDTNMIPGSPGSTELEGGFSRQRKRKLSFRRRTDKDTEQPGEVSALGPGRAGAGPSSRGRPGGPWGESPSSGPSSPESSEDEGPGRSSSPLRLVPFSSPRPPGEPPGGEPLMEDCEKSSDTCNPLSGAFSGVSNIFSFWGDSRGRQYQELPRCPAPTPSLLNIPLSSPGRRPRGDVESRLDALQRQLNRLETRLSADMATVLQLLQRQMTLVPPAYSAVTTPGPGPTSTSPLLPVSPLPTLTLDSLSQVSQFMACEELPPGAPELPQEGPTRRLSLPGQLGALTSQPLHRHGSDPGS
How it was run: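 Thallium-flux (FluxOR) read-out on FDSS: fluorescence read 10 s before and 2 min after stimulation buffer. hERG-BacMam-transduced U2OS cells, compound exposure about 10 min. AC50 by standard Hill equation.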

[2] = target: Luciferin 4-monooxygenase (Photinus pyralis) (UniProt P08659); assay: Biochemical firefly luciferase enzyme assay for NPC (AID 624030);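 note: purified P. pyralis luciferase at 10 nM with luciferin and ATP substrate; 0% = DMSO and -100% = full luciferase inhibition by PTC124 control; nearly all actives have a fitted effect of over 70% in size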; details: purified P. pyralis luciferase, luminescence, 5 min; series mostly up to 58.6 µM
Luciferin 4-monooxygenase (Photinus pyralis), sequence (P08659 whole entry, looked up): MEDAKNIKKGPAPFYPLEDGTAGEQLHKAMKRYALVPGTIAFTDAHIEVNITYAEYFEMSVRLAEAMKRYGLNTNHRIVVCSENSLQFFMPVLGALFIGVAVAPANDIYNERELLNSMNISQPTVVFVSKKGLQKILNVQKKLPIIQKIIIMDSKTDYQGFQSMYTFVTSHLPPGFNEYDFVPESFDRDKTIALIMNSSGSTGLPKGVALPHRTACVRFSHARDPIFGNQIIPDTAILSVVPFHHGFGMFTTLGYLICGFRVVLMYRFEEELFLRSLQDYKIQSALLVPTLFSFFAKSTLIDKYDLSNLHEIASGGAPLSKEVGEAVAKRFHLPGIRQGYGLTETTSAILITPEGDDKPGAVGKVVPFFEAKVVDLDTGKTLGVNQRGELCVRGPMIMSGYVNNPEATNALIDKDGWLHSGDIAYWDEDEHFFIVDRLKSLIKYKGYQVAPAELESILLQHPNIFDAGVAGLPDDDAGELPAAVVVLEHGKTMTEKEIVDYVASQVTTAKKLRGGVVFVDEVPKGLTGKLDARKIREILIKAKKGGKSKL
How it was run: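 Counter-screen for direct inhibition of the luciferase enzyme by approved-drug library compounds, run at 10 nM enzyme in 50 mM Tris acetate (final). Luminescence was read within 5 min of enzyme-buffer addition and normalized to PTC124 versus DMSO (0%).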

[3] = qHTS assay for small molecule antagonists of peroxisome proliferator-activated receptor delta signaling (AID 588535); details: HEK293T PPARd-UAS-bla, beta-lactamase FRET ratio, 18 h; 460 nm channel;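 note: cells co-treated with a PPAR-delta agonist as stimulator during compound exposure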
How it was run: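 Compounds tested in titration on PPAR-delta-UAS-bla HEK293T cells grown in charcoal/dextran-stripped serum (2%); beta-lactamase activity read via CCF4 emission at 460 and 530 nm.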

[4] = qHTS assay for small molecule agonists of retinoid X receptor alpha signaling (AID 588544; calls by dose curve); details: HEK293T RXRa-UAS-bla, beta-lactamase reporter, 18 h; 530 nm emission
[5] = target: Retinoic acid receptor RXR-alpha (Homo sapiens) (UniProt P19793); assay: as above; details: HEK293T RXRa-UAS-bla, beta-lactamase reporter, 18 h; series mostly up to 76.7 µM
Retinoic acid receptor RXR-alpha (Homo sapiens), sequence (P19793 whole entry, looked up): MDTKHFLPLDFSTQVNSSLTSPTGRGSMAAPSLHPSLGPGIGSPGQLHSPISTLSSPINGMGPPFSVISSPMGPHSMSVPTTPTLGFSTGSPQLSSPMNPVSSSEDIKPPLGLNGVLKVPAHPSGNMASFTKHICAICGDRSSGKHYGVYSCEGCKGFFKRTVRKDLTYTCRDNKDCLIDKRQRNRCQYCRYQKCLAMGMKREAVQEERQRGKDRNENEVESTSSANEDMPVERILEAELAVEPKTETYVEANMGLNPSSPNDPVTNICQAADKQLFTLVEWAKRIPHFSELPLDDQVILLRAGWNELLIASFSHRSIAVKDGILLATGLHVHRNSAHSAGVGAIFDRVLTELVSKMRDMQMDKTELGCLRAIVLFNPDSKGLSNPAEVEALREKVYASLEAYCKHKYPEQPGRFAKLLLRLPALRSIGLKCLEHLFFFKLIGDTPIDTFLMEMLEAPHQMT

[6] = target: Thyroid hormone receptor beta (Homo sapiens) (UniProt P10828); assay: qHTS assay for small molecule agonists of thyroid hormone receptor beta signaling (AID 588545; calls by dose curve;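 note: 0% = DMSO only and 100% = 10 nM T3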); details: TR-UAS-bla GripTite HEK 293, beta-lactamase ratio, agonist mode, 18 h, percent of T3 response, DMSO as zero; series mostly up to 76.7 µM
Thyroid hormone receptor beta (Homo sapiens), sequence (P10828 whole entry, looked up): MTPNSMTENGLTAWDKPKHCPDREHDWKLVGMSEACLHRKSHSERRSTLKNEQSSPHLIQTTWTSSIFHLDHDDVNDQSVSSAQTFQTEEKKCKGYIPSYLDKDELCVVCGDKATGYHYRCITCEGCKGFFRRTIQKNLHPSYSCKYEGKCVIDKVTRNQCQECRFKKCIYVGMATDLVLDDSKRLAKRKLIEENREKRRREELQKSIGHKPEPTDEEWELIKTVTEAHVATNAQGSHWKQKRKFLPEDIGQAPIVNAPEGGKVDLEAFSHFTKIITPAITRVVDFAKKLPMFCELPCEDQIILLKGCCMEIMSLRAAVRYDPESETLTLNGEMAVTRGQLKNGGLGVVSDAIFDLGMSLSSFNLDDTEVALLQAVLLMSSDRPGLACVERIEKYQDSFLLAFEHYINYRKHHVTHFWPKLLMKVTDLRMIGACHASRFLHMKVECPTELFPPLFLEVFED
How it was run: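 TR-UAS-bla-GripTite HEK 293 cells in medium with 2% charcoal/dextran FBS, 0.1 mM NEAA and 1 mM sodium pyruvate were treated with titrated compounds for 18 hrs at 37 C. Beta-lactamase reporter was read with CCF4 dye (ex 405, em 460/530 nm); EC50 from Hill fits.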

[7] = qHTS assay for small molecule antagonists of retinoid X receptor alpha signaling (AID 588546; active = well fitted inhibition curve with a large enough effect in the signal ratio, with a control signal flat, not every such curve was filed as active; the % refers to the signal ratio;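 note: cells stimulated with 9-cis-retinoic acid as agonist; % is set by controls: 0 for no effect and ±100 for the full control effect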); details: HEK293T RXRa-UAS-bla, beta-lactamase ratio, antagonist mode; measured here: W530 green channel, cytotoxicity proxy
How it was run: (§1)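 Beta-lactamase reporter inhibition, read as CCF4 fluorescence ratio (ex 405, em 460/530 nm) after 2 h at RT. HEK293T UAS-bla cells, 2500/well, were stimulated with 9-cis-RA at 500 or 100 nM final alongside test compound for 18 h at 37 C.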

[8] = target: Retinoic acid receptor RXR-alpha (Homo sapiens) (UniProt P19793); assay: as above; details: HEK293T RXRa-UAS-bla, beta-lactamase ratio, antagonist mode
How it was run: as §1

[9] = target: Thyroid hormone receptor beta (Homo sapiens) (UniProt P10828); assay: qHTS assay for small molecule antagonists of thyroid hormone receptor beta signaling (AID 588547; active = well fitted inhibition curve with a large enough effect in the signal ratio, with a control signal flat, not every such curve was filed as active; the % refers to the signal ratio;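 note: cells stimulated with 0.4 nM T3 agonist during compound exposure; % is set by controls: 0 for no effect and ±100 for the full control effect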); details: TR-UAS-bla HEK293, beta-lactamase ratio, antagonist mode, 18 h
How it was run: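 TR-UAS-bla GripTite HEK293 cells in 2% charcoal/dextran FBS medium were preincubated 4 h at 37 C, given compound (0.59 nM to 92 uM) plus 0.4 nM T3 (final) for 18 h, then CCF4 for 2 h at RT; Hill fit gave IC50.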

[10] = S16 Schwann cell viability assay (CellTiter-Glo assay) (AID 624031); details: S16 rat Schwann cells viability, 24 h; series mostly up to 57.5 µM; note: nearly all actives have a fitted effect of over 70% in size; note: potency is the fitted concentration of half-maximal effect
How it was run: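 Concentration-effect curves come from CellTiter-Glo luminescence of S16 rat Schwann cells after 24 h compound exposure. Each reading was normalized to DMSO wells (0%) and wells without cells, and curves were ranked by r2 and response magnitude.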

[11] = S16 Schwann cell PMP22 intronic element firefly luciferase assay (AID 624032); details: S16 rat Schwann cells, PMP22 element FLuc, 24 h; series mostly up to 57.5 µM;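 note: plate controls were DMSO for no effect and PTC124 positive control mean for full effect; nearly all actives have a fitted effect of over 30% in size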
How it was run: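 Rat S16 Schwann cells stably carrying a PMP22 intronic element-driven Fluc reporter were seeded overnight, then exposed to compounds for 24 h at 37 °C. Luminescence was normalized to PTC124 (positive control) and DMSO (0% activity).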

[12] = S16 Schwann cell PMP22 intronic element beta-lactamase assay (AID 624044; calls by dose curve;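 note: 0% = DMSO and -100% = potassium clavulanate positive control; nearly all actives have a fitted effect of over 15% in size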); details: S16 rat Schwann cells, PMP22 element beta-lactamase FRET, 24 h; series mostly up to 38.3 µM
How it was run: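 Beta-lactamase reporter under a PMP22 intronic regulatory element in stable S16 rat Schwann cells; 24 h compound exposure. 460 nm blue signal normalized between DMSO (0%) and potassium clavulanate, with 535 nm FRET tracking viability; curves classed by r2 and response.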

[13] = target: Glucocorticoid receptor (Homo sapiens) (UniProt P04150); assay: qHTS assay for small molecule antagonists of glucocorticoid receptor signaling (AID 588533; active = well fitted inhibition curve with a large enough effect in the signal ratio, with a control signal flat, not every such curve was filed as active; the % refers to the signal ratio;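 note: cells stimulated with 2 nM dexamethasone as agonist; % is set by controls: 0 for no effect and ±100 for the full control effect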); details: HeLa MMTV-bla, GRE beta-lactamase ratio, antagonist mode, 18 h; series mostly up to 76.8 µM
Glucocorticoid receptor (Homo sapiens), sequence (P04150 whole entry, looked up): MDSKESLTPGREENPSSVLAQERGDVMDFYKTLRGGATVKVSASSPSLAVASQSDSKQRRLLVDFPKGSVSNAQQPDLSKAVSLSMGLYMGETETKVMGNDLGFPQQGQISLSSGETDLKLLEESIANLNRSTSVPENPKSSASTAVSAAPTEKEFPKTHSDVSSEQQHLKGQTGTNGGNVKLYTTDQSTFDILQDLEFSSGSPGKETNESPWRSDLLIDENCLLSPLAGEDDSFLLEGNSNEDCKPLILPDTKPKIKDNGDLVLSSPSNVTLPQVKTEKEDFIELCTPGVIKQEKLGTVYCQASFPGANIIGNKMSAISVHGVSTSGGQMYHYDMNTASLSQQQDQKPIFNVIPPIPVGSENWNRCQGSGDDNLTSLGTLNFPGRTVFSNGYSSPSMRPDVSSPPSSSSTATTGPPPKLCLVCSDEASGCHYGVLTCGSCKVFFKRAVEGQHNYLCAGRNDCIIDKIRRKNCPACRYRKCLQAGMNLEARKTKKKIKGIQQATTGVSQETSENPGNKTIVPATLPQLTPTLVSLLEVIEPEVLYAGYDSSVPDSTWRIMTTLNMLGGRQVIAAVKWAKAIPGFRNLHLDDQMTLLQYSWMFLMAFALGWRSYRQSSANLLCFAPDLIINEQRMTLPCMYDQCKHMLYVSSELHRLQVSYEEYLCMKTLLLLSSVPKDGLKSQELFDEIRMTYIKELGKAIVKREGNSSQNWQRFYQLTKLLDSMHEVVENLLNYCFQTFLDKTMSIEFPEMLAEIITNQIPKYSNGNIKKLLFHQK
How it was run: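 Antagonist-mode qHTS: compound titrations added to GRE-bla HeLa cells, then dexamethasone 2 nM final; 18 h, 37 C. CCF4 FRET fluorescence normalized to dexamethasone and DMSO; IC50 from Hill fit.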

[14] = target: Vitamin D3 receptor (Homo sapiens) (UniProt P11473); assay: qHTS assay for small molecule antagonists of vitamin D receptor signaling (AID 588541; calls by dose curve;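 note: receptor activated by calcitriol during compound treatment; % is set by controls: 0 for no effect and ±100 for the full control effect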); details: HEK293T VDR-UAS-bla, beta-lactamase ratio, antagonist mode; series mostly up to 76.7 µM
Vitamin D3 receptor (Homo sapiens), sequence (P11473 whole entry, looked up): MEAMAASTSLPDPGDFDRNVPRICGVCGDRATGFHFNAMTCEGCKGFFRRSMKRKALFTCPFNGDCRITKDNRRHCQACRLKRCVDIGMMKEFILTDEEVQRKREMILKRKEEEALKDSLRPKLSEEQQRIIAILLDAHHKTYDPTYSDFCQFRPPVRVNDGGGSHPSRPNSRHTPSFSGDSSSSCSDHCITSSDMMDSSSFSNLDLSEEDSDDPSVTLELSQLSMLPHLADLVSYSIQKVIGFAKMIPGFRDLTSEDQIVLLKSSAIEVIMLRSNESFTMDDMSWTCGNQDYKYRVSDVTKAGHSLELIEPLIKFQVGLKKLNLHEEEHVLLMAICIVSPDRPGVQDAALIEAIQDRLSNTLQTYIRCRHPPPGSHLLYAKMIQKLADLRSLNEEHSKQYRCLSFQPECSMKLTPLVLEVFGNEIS
How it was run: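 VDR-UAS-bla HEK293T cells (2000/well, 2% charcoal-stripped FBS) were treated with titrated compounds plus 1-alpha,25-dihydroxyvitamin D3 (50 nM or 3 nM final) for 16 h at 37 C. CCF4 beta-lactamase fluorescence was read; Hill fits gave IC50.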

[15] = target: Vitamin D3 receptor (Homo sapiens) (UniProt P11473); assay: qHTS assay for small molecule agonists of vitamin D receptor signaling (AID 588543; calls by dose curve;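 note: 0% = DMSO basal and 100% = reference agonist control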); details: HEK293T VDR-UAS-bla, beta-lactamase ratio, 16 h; series mostly up to 76.8 µM
How it was run: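 β-lactamase reporter, VDR-UAS-bla HEK293T, agonist mode. Cells plated 5 h at 37 °C, compound titration 16 h at 37 °C, CCF4 dye 2 h RT, ratio 460/530 nm. Hill fit → EC50, efficacy vs 50 nM 1α,25-(OH)2D3.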

[16] = target: Peroxisome proliferator-activated receptor gamma (Homo sapiens) (UniProt P37231); assay: qHTS assay for small molecule agonists of peroxisome proliferator-activated receptor gamma signaling (AID 588536; active = well fitted curve in the direction sought with a large enough effect in the signal ratio, with a control signal flat, not every such curve was filed as active; the % refers to the signal ratio;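 note: 0% = DMSO basal wells and 100% = rosiglitazone at 2 µM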); details: HEK293 PPARg-UAS-bla, beta-lactamase ratio, 16 h, percent of rosiglitazone response, DMSO as zero; series mostly up to 76.7 µM
Peroxisome proliferator-activated receptor gamma (Homo sapiens), sequence (P37231 whole entry, looked up): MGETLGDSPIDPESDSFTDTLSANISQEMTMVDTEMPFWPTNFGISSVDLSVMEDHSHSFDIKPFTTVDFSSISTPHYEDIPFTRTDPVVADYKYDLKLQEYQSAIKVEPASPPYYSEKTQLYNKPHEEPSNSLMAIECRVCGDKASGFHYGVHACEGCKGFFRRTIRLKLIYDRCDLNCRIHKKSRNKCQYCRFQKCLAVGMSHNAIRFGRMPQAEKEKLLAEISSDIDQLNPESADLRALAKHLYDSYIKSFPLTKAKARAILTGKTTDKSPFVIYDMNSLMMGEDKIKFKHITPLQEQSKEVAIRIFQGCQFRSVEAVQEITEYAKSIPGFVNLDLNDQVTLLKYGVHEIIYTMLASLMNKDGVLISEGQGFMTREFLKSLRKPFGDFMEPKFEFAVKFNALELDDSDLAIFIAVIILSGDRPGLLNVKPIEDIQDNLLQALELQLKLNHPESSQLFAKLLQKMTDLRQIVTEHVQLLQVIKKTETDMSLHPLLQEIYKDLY
How it was run: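 Compound treatment: 16 h, 37 C, HEK293 GeneBLAzer cells. Detection: CCF4, 2 h RT. Values: Hill-fit EC50, efficacy as % of 2 uM rosiglitazone.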

[17] = target: Peroxisome proliferator-activated receptor gamma (Homo sapiens) (UniProt P37231); assay: qHTS assay for small molecule antagonists of peroxisome proliferator-activated receptor gamma signaling (AID 588537; active = well fitted inhibition curve with a large enough effect in the signal ratio, with a control signal flat, not every such curve was filed as active; the % refers to the signal ratio; note: potency is the fitted concentration of half-maximal effect); details: HEK293 PPARg-UAS-bla, beta-lactamase ratio, antagonist mode; series mostly up to 76.8 µM
How it was run: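 HEK293 cells, PPAR-gamma-UAS-bla, 3000/well. Pre-incubation 6-6.5 h, 37 C. Compound titration with rosiglitazone 50 nM final, 16 h. CCF4 dye, 2 h RT, dual-emission fluorescence.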

[18] = target: Glutaminase kidney isoform, mitochondrial (Homo sapiens) (UniProt O94925); assay: qHTS for Inhibitors of Glutaminase (GLS): LOPAC Validation (AID 624146); details: glutaminase enzyme activity inhibition; series mostly up to 46.1 µM;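 note: glutamate product detected by oxidase and peroxidase coupled Amplex red fluorescence gain; % is set by controls: 0 for no effect and ±100 for the full control effect; nearly all actives have a fitted effect of over 60% in size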
How it was run: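 Read-out is an Amplex red fluorescence increase coupled through glutamate oxidase and HRP, measured before and after 30 min room-temperature incubation. hKGA is in 45 mM KH2PO4 (pH 8.2) with 0.02% Tween-20; glutamine added as 1mM solution.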

[19] = qHTS of Trypanosoma Brucei Inhibitors: LOPAC Validation (AID 624147); details: purified enzyme assay, luminescence, 45 min; series mostly up to 57.5 µM; note: 0% is about no effect
How it was run: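 Assay buffer: 50 mM TEA pH 7.2, 100 mM KCl, 10 mM MgCl2, 0.05% BSA, 0.01% Tween-20. Pyruvate kinase from T. brucei plus substrate met compound, then ADP (130 uM final). Luminescence was read post 45 min RT.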

[20] = target: Glucagon-like peptide 1 receptor (Homo sapiens) (UniProt P43220); assay: qHTS of GLP-1 Receptor Agonists: LOPAC Validation (AID 624148); details: GLP-1R agonist cell assay; series mostly up to 46.1 µM;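 note: 0% is about no effect; higher luminescence signal means agonism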
Glucagon-like peptide 1 receptor (Homo sapiens), sequence (P43220 whole entry, looked up): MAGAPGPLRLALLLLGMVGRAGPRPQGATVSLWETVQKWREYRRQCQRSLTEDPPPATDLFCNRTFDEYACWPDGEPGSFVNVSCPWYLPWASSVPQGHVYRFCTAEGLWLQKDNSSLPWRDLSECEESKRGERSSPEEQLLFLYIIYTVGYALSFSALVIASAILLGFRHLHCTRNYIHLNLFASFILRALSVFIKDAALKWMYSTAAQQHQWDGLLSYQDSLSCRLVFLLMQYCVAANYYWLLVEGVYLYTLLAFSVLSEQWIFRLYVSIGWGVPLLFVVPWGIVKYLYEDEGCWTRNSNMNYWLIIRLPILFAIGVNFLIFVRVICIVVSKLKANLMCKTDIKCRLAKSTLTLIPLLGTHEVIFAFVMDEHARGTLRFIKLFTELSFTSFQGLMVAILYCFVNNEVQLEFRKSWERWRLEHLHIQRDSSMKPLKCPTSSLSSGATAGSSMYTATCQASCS
How it was run: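 HEK293 cells stably co-expressing a cAMP-responsive luciferase reporter and a hypersensitive GLP-1R were plated 12 h at 37 °C and exposed to compounds for 4-6 hr at 37 °C, 5% CO2. Luminescence was read 12 min after adding detection reagent.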

CN(C)c1ccc(O)c2c1C[C@H]1C[C@H]3[C@H](N(C)C)C(=O)C(C(N)=O)=C(O)[C@@]3(O)C(=O)C1=C2O
inactive: Potency [1] | Potency [2]

Cc1ccc(C)c(OCCCC(C)(C)C(=O)O)c1
26.9% and -2.09%: max response [4]
34%: max response [3]
inactive: outcome [5] | outcome [6] | max response [8] 1.18% and -8.41% | activity change % (negative = inhibition) [9] -13.4% and -13.2% | Potency [1] | Potency [2] | Potency [10] | Potency [11] | Potency [12]
4.23% and -4.48%: max response [7]

COc1c2occc2cc2ccc(=O)oc12
inactive: outcome [13] | outcome [14] | outcome [15] | outcome [5] | outcome [6] | max response [8] 1.26% and 12.5% | activity change % (negative = inhibition) [9] 4.14% and -14.9% | Potency [1] | Potency [2] | Potency [10] | Potency [11] | Potency [12]
0.567% and -6.27%: max response [7]
59.3%: max response [3]
-1.38%: max response [4]

Clc1ccc(C(Cn2ccnc2)OCc2ccsc2Cl)c(Cl)c1 (configuration not stated)
active: Potency [1] 10 µM
inactive: Potency [2]

N[C@@H](Cc1cc(I)c(Oc2cc(I)c(O)c(I)c2)c(I)c1)C(=O)O
inactive: outcome [16] | outcome [14] | outcome [15] | outcome [5] | Potency [1] | Potency [2] | Potency [10] | Potency [11] | Potency [12]
-7.79%: max response [4]
active: Potency [17] 39.8 µM

COc1c(O)cc2c(c1O)[C@@H]1O[C@H](CO)[C@@H](O)[C@H](O)[C@H]1OC2=O
inactive: Potency [1]

Nc1nc(Cl)nc2c1ncn2[C@H]1C[C@H](O)[C@@H](CO)O1
inactive: outcome [13] | outcome [14] | outcome [15] | outcome [6] | max response [8] -2.35% | activity change % (negative = inhibition) [9] -1.32% | Potency [1]
5.76%: max response [7]

CC(C)C[C@H](NC(=O)[C@H](Cc1ccccc1)NC(=O)c1cnccn1)B(O)O
inactive: Potency [1]

CN(C)c1ccc2nc3ccc(=[N+](C)C)cc-3sc2c1
active: Potency [10] 4.05 µM
inactive: outcome [13] | outcome [16] | outcome [6] | max response [8] -3.23% | activity change % (negative = inhibition) [9] 20.5% | Potency [1] | Potency [11]
-22.9%: max response [7]

CC1(C)NC(=O)N(c2ccc([N+](=O)[O-])c(C(F)(F)F)c2)C1=O
inactive: outcome [16] | Potency [17] | outcome [14] | outcome [15] | outcome [5] | outcome [6] | max response [8] 1.48% | Potency [1] | Potency [2] | Potency [10] | Potency [12] | Potency [18] | Potency [19] | outcome [20]
-4.34%: max response [7]
13.6%: max response [4]
